Measured values published in PubChem BioAssay AID1030 (National Center for Advancing Translational Sciences (NCATS), 2008).
In all, about 220,000 compounds went through this assay and about 16,000 (7.3%) were called active. Inconclusive results (about 25%) are left out. What follows is part of a selection rich in actives, with near analogues and random picks from the rest. A number with no mark means an inactive call. Calls come from the whole dose curve; as a rule, active = well fitted inhibition curve with a large enough effect (not every such curve was filed as active); inconclusive = small, poorly fitted or top-dose-only effect, or another doubt; inactive = no such curve, though single readings can be large or run the other way.

What follows are molecules tested against Aldehyde dehydrogenase 1A1 (Homo sapiens) (UniProt P00352) (assay: qHTS Assay for Inhibitors of Aldehyde Dehydrogenase 1 (ALDH1A1)). Details: Purified ALDH1A1, NADH fluorescence, propionaldehyde substrate; series mostly up to 75.3 µM; activity, negative = inhibition: at the top concentration.
Aldehyde dehydrogenase 1A1 (Homo sapiens), sequence (P00352 whole entry, looked up): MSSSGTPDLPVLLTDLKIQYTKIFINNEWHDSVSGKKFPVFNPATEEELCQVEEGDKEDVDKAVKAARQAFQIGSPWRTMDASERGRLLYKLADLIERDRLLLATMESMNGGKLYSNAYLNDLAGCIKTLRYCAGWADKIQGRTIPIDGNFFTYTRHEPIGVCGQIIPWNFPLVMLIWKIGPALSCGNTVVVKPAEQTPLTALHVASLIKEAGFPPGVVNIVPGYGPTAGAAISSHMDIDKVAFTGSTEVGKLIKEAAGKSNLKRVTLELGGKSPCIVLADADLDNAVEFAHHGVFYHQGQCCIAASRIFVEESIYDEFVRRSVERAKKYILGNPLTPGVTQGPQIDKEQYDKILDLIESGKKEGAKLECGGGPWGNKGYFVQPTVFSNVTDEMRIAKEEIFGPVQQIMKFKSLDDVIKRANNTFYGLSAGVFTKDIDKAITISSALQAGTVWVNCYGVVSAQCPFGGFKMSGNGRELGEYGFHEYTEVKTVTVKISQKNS
Potency is the fitted concentration of half-maximal effect.
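Throughout, for activity, negative = inhibition: plate controls were no enzyme wells and a reference inhibitor.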

Row | SMILES | activity, negative = inhibition | Potency
1 | Cc1ccnc(NC(=O)Cn2ccc([N+](=O)[O-])n2)c1 | 11.9% | –
2 | CN(CCc1cnn(C)c1)Cc1cn(C)nc1-c1ccccc1F | 2.47% | –
3 | COC(=O)C(C)N=Cc1ccccc1 (configuration not stated) | 6.45% | –
4 | CC(C)N(C)C(=O)CCc1nnc(CCc2c[nH]c3ccccc23)o1 | 4.17% | –
5 | CC/C=C\C/C=C\C/C=C\C/C=C\C/C=C\C/C=C\CCC(=O)NCCc1ccc(O)c(O)c1 | -7.38% | –
6 | O=C(Nc1ccc(S(=O)(=O)N2CCc3ccccc3C2)cc1)c1ccccc1 | 15.8% | –
7 | CCCCN(C(=O)COc1ccc(NC(C)=O)cc1)C1CCS(=O)(=O)C1 (configuration not stated) | 1.35% | –
8 | CC(=O)Nc1ccccc1OC(C)C(=O)N1CCC(C)CC1 (configuration not stated) | 5.08% | –
9 | O=[N+]([O-])c1ccccc1Nc1ccc(O)cc1 | -3.44% | –
10 | COc1ccccc1-n1ccnc1SCC(=O)NC(C)(C)C | 3.5% | –
11 | O=C(Nc1ccccc1C(F)(F)F)N1CCCC1c1cccnc1 (configuration not stated) | 1.15% | –
12 | COc1ccc(OCC(=O)Nc2ccc(N3CCC(C)CC3)cc2)cc1 | 9.23% | –
13 | CC(C)(C)C(=O)/C(C#N)=C/c1ccc(O)cc1 | – | 1.58 µM (active)
14 | CCOC(=O)C1=C(CC)OC(N)=C(C#N)C1c1ccc(F)cc1F (configuration not stated) | 10.9% | –
15 | O=C(Nc1ccn(Cc2ccccc2)n1)c1n[nH]c([N+](=O)[O-])c1Cl | -1.46% | –
16 | C[C@H]1Cc2c(-c3ccccc3)nc3c(c2CO1)CN(S(=O)(=O)c1ccc(Cl)c2nonc12)CC3 | -9.79% [at 13.5 µM] | –
17 | CCOC(=O)COc1ccc([N+](=O)[O-])cc1 | -7.41% | –
18 | CC1CCN(c2nc3c(c(=O)[nH]c(=O)n3C)n2CCCc2ccccc2)CC1 | – | 31.6 µM (active)
19 | COc1ccc(N(CC(=O)Nc2ccc(C)cc2C)S(=O)(=O)c2ccccc2[N+](=O)[O-])c(OC)c1 | 4.62% | –
20 | COC(=O)C1=C(C)NC2=C(C(=O)c3ccccc32)C1c1ccc(-c2ccc(C(=O)O)cc2)o1 (configuration not stated) | – | 3.16 µM (active)
21 | CSCCC(NC(=O)c1cc([N+](=O)[O-])cc([N+](=O)[O-])c1)c1nc2ccccc2[nH]1 (configuration not stated) | 4.43% | –
22 | COc1ccc(NC(=S)N2CCCC(CO)C2)c(OC)c1 (configuration not stated) | 4.06% | –

Row | SMILES | activity, negative = inhibition | Potency
23 | CC/C(Cc1ccccc1)=N/NC(=O)CCn1nnc2ccccc21 | -4.78% | –
24 | Cc1ccc(-n2c(C)cc(/C=N/Nc3ccc([N+](=O)[O-])cn3)c2C)c(C)c1 | – | 3.55 µM (active)
25 | CC(/C=N/NC(=O)c1ccncc1)=C\c1ccco1 | -12.5% | –
26 | CCCOC(=O)c1[nH]c2c(c1C)C(=O)CC(c1cccs1)C2 (configuration not stated) | 12.3% | –
27 | O=C(NCC(O)c1ccc([N+](=O)[O-])cc1)C1CCCCC1 (configuration not stated) | 5.34% | –
28 | COc1ccc(CCNCC(O)Cn2ccc3ccccc32)cc1OC (configuration not stated) | 3.09% | –
29 | COCCCNC(=O)c1c(F)c(F)c(F)c(F)c1F | 9.81% | –
30 | Cc1nonc1NC(=O)CSc1nc2ccccc2cc1C#N | 4.78% | –
31 | CCc1ccc2c(c1)cc(CN(C(=S)Nc1ccccc1Cl)C1CC1)c1nnnn12 | 0.303% | –
32 | Cc1cccc(C2=N/C(=C/c3cccs3)C(=O)O2)c1 | -4.31% | –
33 | CC(C)C(=O)Nc1cccc(NC(=S)NC(=O)C(c2ccccc2)c2ccccc2)c1 | – | 25.1 µM (active)
34 | Cc1cc(C)c2cc(CN(Cc3cccs3)Cc3nnnn3CC3CCCO3)c(=O)[nH]c2c1 (configuration not stated) | – | 11.2 µM (active)
35 | COCCn1c(C)cc(C(=O)CSc2ncnc3sc4c(c23)CCC4)c1C | -6.4% | –
36 | CCOC(=O)c1c(C)nn(-c2ncccc2NC(=O)CCC(=O)O)c1C | 5.83% | –
37 | O=c1[nH]n2c(=O)c3c([nH]c2c1N=Nc1ccccc1)CCC3 | -7.15% | –
38 | CCn1c(=O)cc(SCC(=O)NCCC2=CCCCC2)c2ccccc21 | – | 14.1 µM (active)
39 | COC(=O)c1ccccc1SC1CC(=O)N(c2cccc(C)c2)C1=O (configuration not stated) | – | 17.8 µM (active)
40 | Cn1nnnc1NCc1ccc(Cl)c(Cl)c1 | 1.56% | –
41 | Cc1ccc(NC(=O)N2CCC(C(=O)NCc3ccc(F)cc3)CC2)cc1 | -4.87% | –
42 | Cc1nnsc1C(=O)Nc1cccc(Cl)c1C | 3.33% | –
43 | O=C(CCS(=O)(=O)Cc1ccccc1)Nc1ccc2c(c1)OCCO2 | -10.7% | –
44 | Cc1cc(C=O)c(C)n1-c1ccc(NC2CCCCC2)c([N+](=O)[O-])c1 | – | 5.62 µM (active)

Row | SMILES | activity, negative = inhibition | Potency
45 | CC(=O)Nc1ccc(/C=N/NC(=O)c2cccs2)cc1 | 3.71% | –
46 | CCOc1ccc(NC(=O)NNC(=O)c2ccc(Cl)cc2Cl)cc1 | 3.26% | –
47 | c1ccc2sc(SCCSc3nc4ccccc4s3)nc2c1 | 3.19% [at 13.5 µM] | –
48 | CCOC(=O)c1cc(C)nc(S(C)(=O)=O)c1C#N | 1.72% | –
49 | Cc1nc2sc(C(=O)c3ccccc3)c(N)c2c2c1CCCC2 | – | 3.98 µM (active)
50 | N#Cc1ccc(COC(=O)Cn2nnc(-c3ccccc3)n2)cc1 | -12.2% | –
51 | O=C(Nc1ccccc1)c1cc2ccccc2[nH]1 | 7.57% | –
52 | COc1ccc(CC(NC(C)=O)C(=O)NC2CCN(C(=O)c3ccc(OC)c(OC)c3)CC2)cc1OC (configuration not stated) | 4.43% | –
53 | COc1ccc(/C=C/C2=CC(C)(C)NC(=S)N2)c(OC)c1 | – | 0.708 µM (active)
54 | COc1ccc(C=Nc2cccc3ncccc23)cc1 | – | 17.8 µM (active)
55 | COC(=O)C1=C(C)NC(=O)/C1=C/c1ccc(CNS(=O)(=O)c2ccc(C)cc2)o1 | -9.6% | –
56 | O=C(C1CCCO1)N1CCN(C(=S)NC2CC2)CC1 (configuration not stated) | -0.777% | –
57 | Cc1onc(-c2c(Cl)cccc2Cl)c1C(=O)c1c[nH]c(C(=O)NC2CC2)c1 | 2.22% | –
58 | Cc1c(NC(=S)NCc2ccc(F)cc2)cccc1[N+](=O)[O-] | – | 31.6 µM (active)
59 | N#C/C(=C\c1ccc(-c2cccc([N+](=O)[O-])c2)o1)C(=O)NCCN1CCOCC1 | – | 25.1 µM (active)
60 | CCOC(=O)NC(=O)C(=CNc1cccc(OC)c1)C(=O)NC(=O)OCC | -4.91% | –
61 | CC(C(=O)O)n1cnc2sc3c(c2c1=O)CCCC3 (configuration not stated) | 4.67% | –
62 | CC(=O)c1ccc(NC(=O)C(C)NCc2ccc(Cl)cc2)cc1 (configuration not stated) | 1.47% | –
63 | CN(C)c1ccc(/C=N\S(=O)(=O)c2ccccc2)cc1 | – | 0.708 µM (active)
64 | Cn1cccc1/C=C1\SC(=O)N(CC(=O)Nc2ccc(F)cc2)C1=O | 6.89% | –
65 | Cc1ccc(S(=O)(=O)N(C)CC(=O)N2CCc3ccccc32)cc1 | -14.1% | –
66 | Cc1cccc(NC(=S)NC23CN4CN(CN(C4)C2)C3)c1 | 4.51% | –

Row | SMILES | activity, negative = inhibition | Potency
67 | N/C(=N\OC(=O)c1ccc2c(c1)OCO2)c1ccc(Br)cc1 | -2.88% | –
68 | Cc1ccc(C(=O)N/N=C\c2cc(Br)c(Br)o2)cn1 | -1.22% | –
69 | Cc1ccc(C(=O)O)cc1NC(=O)c1ccc(Cn2nc(C)c(Cl)c2C)o1 | -5.73% | –
70 | COc1ccc(NS(=O)(=O)c2cc(NC(=O)C3CCCCC3)ccc2N2CCOCC2)cc1 | – | 2.51 µM (active)
71 | CCCCS(=O)(=O)N1C2=NC(C(=O)OC)=C(C(=O)OC)[C@@H]3N(Cc4ccccc4)c4ccccc4[C@]23C[C@H]1C(=O)OC | 1.36% [at 13.5 µM] | –
72 | CC(C)n1c(-c2ccncc2)n[nH]c1=S | -10.3% | –
73 | Cc1ccc(O)c(NC(=S)NC(=O)COc2ccc(Br)cc2)c1 | -1.2% | –
74 | Cc1ccc(-n2c(C)cc(C(=O)CN3C(=O)C(=O)N(C4CCCC4)C3=O)c2C)cc1 | 1.53% | –
75 | CSc1nc2ccccc2c(=O)n1Cc1ccc(F)cc1 | 8.56% | –
76 | NC(=O)C1CCN(Cc2nc3c(Br)cc(Br)cc3c(=O)[nH]2)CC1 | 4.31% | –
77 | CC(C)(C)n1nc2c(c1NC(=O)c1cc3ccccc3o1)CSC2 | 9.75% | –
78 | CN(C)C=NC(=O)c1cccn1-c1ncc(C(F)(F)F)cc1Cl | 4.08% | –
79 | Cc1cc(/C=C2/SC(=O)N(CC(=O)N3CCCC3)C2=O)ccc1N1CCOCC1 | 5.53% | –
80 | COC(=O)C1=C(C)OC(N)=C(C#N)C1c1cc(OC)ccc1OC (configuration not stated) | 3.09% | –
81 | O=C(CCN1CCN(C/C=C/c2ccccc2)CC1)Nc1cccc(F)c1 | 9.75% | –
82 | CC1CCN(Cc2nc(-c3ccc(Cl)cc3)no2)CC1 | 0.85% | –
83 | COc1ccc(C(=O)Nc2cc(C)ccc2NC(=O)COc2ccccc2)cc1 | – | 3.98 µM (active)
84 | CCOc1c(CNCc2ccc(C(=O)O)cc2)cccc1OC | 4.84% | –
85 | CC1CCC(NC(=O)C2c3ccccc3C(=O)N2Cc2ccc3c(c2)OCO3)CC1 (configuration not stated) | -5.83% | –
86 | COC(=O)C(C)NC(=O)COc1ccc2ccccc2c1 (configuration not stated) | 1.95% | –
87 | O=C(O)/C=C\C(=O)Nc1ccc(OCc2ccccc2)cc1 | – | 25.1 µM (active)
88 | CN(c1ccccc1)S(=O)(=O)c1ccc(Cl)c(C(=O)OCC(=O)N2CCOCC2)c1 | 8.36% | –

Row | SMILES | activity, negative = inhibition | Potency
89 | CCC(CC)C(=O)N1CC(=O)Nc2ccc(Br)cc2C1c1ccccc1 (configuration not stated) | 0.759% | –
90 | CC(C)OC(=O)CN1CCN(c2ccc(Cl)cc2)CC1 | -2.07% | –
91 | CCOc1ccc(CCN2C(=O)c3cccnc3C2=O)cc1OCC | 4.81% | –
92 | CN(C)CCSc1nc(N)c2c3c(sc2n1)COC(C)(C)C3 | 0.0923% | –
93 | COc1ccc(S(=O)(=O)N2CCCCC2)cc1Br | 3.2% | –
94 | CCOC(=O)C1CCCN(C(=O)c2cccc(S(=O)(=O)N3CCOCC3)c2)C1 (configuration not stated) | -5.73% | –
95 | O=C(Oc1ccc([N+](=O)[O-])cc1)c1ccc(Cl)c(S(=O)(=O)N2CCCCC2)c1 | – | 12.6 µM (active)
96 | COc1ccc(OCC(=O)NCCc2ccc(S(N)(=O)=O)cc2)cc1 | 38.9% | –
97 | CCN(CC)C(=O)Oc1ccc(OC(=O)N(CC)CC)cc1 | -3.17% | –
98 | COc1ccc(/C=N/NC(=O)Cn2cc(C(F)(F)F)ccc2=O)cc1 | 9.76% | –
99 | CN(C)C(=O)CSc1n[nH]c(-c2ccco2)n1 | 5.16% | –
100 | C/C(=N/N1CCN(Cc2cccc3ccccc23)CC1)c1cccnc1 | -6.86% | –
101 | CCOc1cc(/C=C2/N=C(c3ccc(C(C)(C)C)cc3)OC2=O)cc(Cl)c1OS(C)(=O)=O | – | 22.4 µM (active)
102 | O=C1C(Cl)=C(N2CCOCC2)C(=O)N1c1ccccc1 | -8.32% | –
103 | NC(=O)Cc1ccc2sc(-c3ccccc3)nc2c1 | 9.05% | –
104 | Cc1csc(SCC(=O)Nc2sccc2C#N)n1 | -1.71% | –
105 | CN(CCc1ccccn1)C(=O)CCC1CCCN(Cc2ccccc2OC(F)F)C1 (configuration not stated) | 11.8% | –
106 | O=C(Nc1cccc(C(F)(F)F)c1)c1ccc(N2CCNCC2)c([N+](=O)[O-])c1 | -4.94% | –
107 | COc1cc(SC)ccc1C(=O)Nc1nc(C)cs1 | 7.61% | –
